# Screens deposited in PubChem by National Center for Advancing Translational Sciences (NCATS).
# The list is not random: actives were taken first. Their share in the collection is about 8.1%.
# Gal4-VP16 FLuc: counter-screen for ROR gamma inhibitors: Gal4-VP16 reporter; Potency, µM (series often up to 53.6 µM), inactives show at the highest dose activity, negative = inhibition, usual class: inhibitors; 310,000 compounds, 3.5% hits; AID 2546; Drosophila S2 Gal4-VP16 UAS-luciferase, luminescence, 20 h;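 further: Gal4-VP16 expression switched on by copper sulfate through the metallothionein promoter; on the % scale 0 is the no-effect control and ±100 the full control effect; nearly all actives have a fitted effect of over 50% in size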
# RORg inh: inhibitors of mouse ROR gamma transcriptional activity; P51450; Drosophila S2 Gal4-RORgamma UAS-luciferase reporter, 20 h; Potency, µM (titrated, usually from 53.6 µM), for inactives: top-dose activity change, negative = inhibition, usual class: inhibitors; 310,000 compounds, 5.4% hits; AID 2551; further: on the % scale 0 is the no-effect control and ±100 the full control effect; nearly all actives have a fitted effect of over 60% in size
# Target sequence (P51450 whole entry, looked up, the tested form may be a part): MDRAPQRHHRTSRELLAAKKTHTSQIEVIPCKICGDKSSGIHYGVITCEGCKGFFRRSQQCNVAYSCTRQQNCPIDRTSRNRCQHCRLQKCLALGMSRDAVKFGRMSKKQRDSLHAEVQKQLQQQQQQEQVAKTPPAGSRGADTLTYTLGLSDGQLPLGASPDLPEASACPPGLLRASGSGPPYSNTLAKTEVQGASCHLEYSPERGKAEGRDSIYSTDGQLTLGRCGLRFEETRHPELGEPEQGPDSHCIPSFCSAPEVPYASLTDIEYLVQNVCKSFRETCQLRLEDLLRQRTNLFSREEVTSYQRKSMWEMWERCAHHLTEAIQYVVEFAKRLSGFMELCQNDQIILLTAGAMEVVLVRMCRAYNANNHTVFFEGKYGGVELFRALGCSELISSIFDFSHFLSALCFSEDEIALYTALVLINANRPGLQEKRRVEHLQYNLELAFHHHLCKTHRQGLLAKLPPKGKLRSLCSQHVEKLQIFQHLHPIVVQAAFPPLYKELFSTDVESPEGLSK
#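 Stably transfected Drosophila Schneider cells are the test system, with ROR gamma fused to Gal4 and luciferase under UAS control; luminescence is read after 20 hr of 700 uM copper sulfate induction at ambient temperature.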
# Sfp inh: blocks B. subtilis Sfp PPTase activity | Q9F4F7 | AID 1490 | Biochemical Sfp PPTase activity, qHTS | 310,000 compounds, 3.5% hits | Potency, µM, without a hit: largest response in the series, negative = inhibition, usual class: inhibitors;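 further: the enzyme is Sfp with the accession as filed and its product quenches rhodamine fluorescence; 0% = enzyme reaction without inhibitor and -100% = no enzyme wells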
#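 Reaction rates are the 30-min fluorescence difference (ex 525, em 598 nm) in wells containing 15 nM Sfp, 5 uM rhodamine-CoA and 12.5 uM BHQ-2-YbbR at pH 7.6 with 10 mM MgCl2.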
# PINK1 expr mod: modulators of PINK1 expression. Potency, µM (top dose mostly 76.6 µM), for inactives: top-dose activation (PINK1 increase), usual class: activators. PINK1 immunofluorescence, high-content cytometry, 24 h. 410,000 compounds, 0.2% hits; active means well fitted activation curve with a large enough effect; inconclusive means small, poorly fitted or top-dose-only effect; cell line not stated here; further: % of control where 0% means no effect; nearly all actives have a fitted effect of over 65% in size
#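 Stable cell line, 250 cells/well, 12 h attachment; compounds pinned at 5 concentrations, 24 h; CCCP control. Fixed with nuclear dye, primary antibodies 12 h at 10 degrees C, secondary plus cell stain; laser-scanning cytometer read.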
# ClpP mod: qHTS Assay for Activators of ClpP; 340,000 compounds, 1.9% hits; Potency, µM (top dose mostly 57.5 µM), without a hit: top-dose activity change, negative = active; ATP-dependent Clp protease proteolytic subunit (Bacillus subtilis (strain 168)), P80244; AID 651965, 2013; purified B. subtilis ClpP, FRET peptide cleavage, 20 min; active means well fitted falling curve with a large enough effect; inconclusive means small, poorly fitted or top-dose-only effect; inactive means no such curve, though single readings can be large or run the other way; further: the source files actives as falling curves though it sought activators and does not explain the sign; nearly all actives have a fitted effect of over 65% in size
# Target sequence (P80244 whole entry, looked up): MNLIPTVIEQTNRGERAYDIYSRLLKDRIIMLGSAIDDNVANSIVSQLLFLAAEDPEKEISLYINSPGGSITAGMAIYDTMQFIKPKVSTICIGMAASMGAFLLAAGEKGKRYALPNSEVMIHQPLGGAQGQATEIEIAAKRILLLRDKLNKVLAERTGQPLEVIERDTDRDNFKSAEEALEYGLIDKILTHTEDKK
#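 FRET quenching reversal measured ClpP activation: 10 microg/mL B. subtilis ClpP at pH 8 with the FRET-FV decapeptide, read at 430 nm after 320 nm excitation. The 20-min minus 0-min signal was scaled between DMSO/no-enzyme wells and ADEP (5.8 microM final).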
# Epigenetic reg: derepresses silenced GFP reporter in murine cells; murine LDR cells, GFP reporter derepression, 30 h; Potency, µM (highest dose often 53.9 µM), without a hit: at the top dose GFP activation, most hits filed as activators; 280,000 compounds, 0.2% hits; AID 1865; further: % of control where 0% means no effect; nearly all actives have a fitted effect of over 60% in size
#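 Readout is the number of GFP-expressing murine LDR cells, counted by cytometry following washing. Cells were treated with compound for 30 h at 37 C; the stably integrated CMV-GFP locus is normally silent.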
# * = called active by the depositor; ? = inconclusive; / = no result shown; ! = not active in a repeat; [ ] = dose if it differs, or a comment. Unless noted, the call rests on the fitted dose curve; in most records, active means well fitted curve in the direction sought with a large enough effect; inconclusive means small, poorly fitted or top-dose-only effect, or another doubt; inactive means no such curve, though single readings can be large; an effect the other way counts as inactive or inconclusive. Potency means the concentration at half of the fitted maximal effect.
SMILES,Gal4-VP16 FLuc,RORg inh,Sfp inh,PINK1 expr mod,ClpP mod,Epigenetic reg
O=S(=O)(Nc1cccc(F)c1)c1ccc2[nH]c3c(c2c1)CCCCC3,/,/,/,11.8%,-6.2%,5.1%
O=C(NC(=S)Nc1ccc(CN2CCOCC2)cc1)c1ccc(-c2cccc(Cl)c2)o1,14.1µM*,3.16µM*,-2.0%,1.3%,8.9%,-1.0%
O=C(Nc1cccc(C(F)(F)F)c1)C1CCCN(S(=O)(=O)c2cccc3nsnc23)C1 (stereo not drawn),/,/,/,4.0%,62.7%,1.1%
COc1cccc(NC(=O)C2CCC2)c1,/,/,/,0.8%,0.0%,/
C1=Nc2ccccc2CN1c1ccccc1,-9.8%,5.4%,5.5%,8.2%,-0.9%,0.9%
O=S(=O)(CCN1CCN(C(c2ccccc2)c2ccccc2)CC1)C(F)(F)F,15.8µM*,?,5.7%,-0.2%[38.3 µM],0.1%,8.6%
COCCNC(=O)CSc1nc(-c2cc(OC)c(OC)c(OC)c2)[nH]c1-c1ccc(Cl)cc1,/,/,/,1.1%,?,-2.1%
Cc1ccc2nc(-c3ccc(NC(=O)c4ccc(S(C)(=O)=O)cc4)cc3)sc2c1,/,/,/,-0.1%,-10.6%,0.7%
CCCc1cc(N2CCCC2)n2nc(C)c(-c3ccccc3)c2n1,3.0%[0.365 µM],?,-14.5%,6.4%,31.6µM*,-2.2%
CCCCN1CC(c2nc3ccccc3n2CCCCOc2ccc(C)c(C)c2)CC1=O (stereo not drawn),/,/,/,17.0%,0.3%,-4.5%
O=C(O)c1c(Cl)c(Cl)c(Cl)c(Cl)c1C(=O)N1CCCCCC1,-4.0%,-9.8%,4.6%,-1.9%,31.6µM*,-1.8%
Cc1ccc(C(c2nnnn2C2CCCCC2)N2CCc3ccccc32)cc1 (stereo not drawn),?,9.4%,2.9%,4.9%,0.4%,0.0%
C/C(=N\NC(N)=O)c1ccccc1,6.8%,0.2%,14.0%,1.1%,/,-3.6%
CC(C)C(=O)Nc1ncc(Cc2cccc(Cl)c2)s1,?,11.2µM*,5.4%,1.8%,-13.8%,4.8%
Cc1ccc(NC(=S)NCCc2c[nH]c3ccccc23)cc1,20µM*,7.94µM*,6.1%,-0.2%,0.4%,-0.9%
C/C(=N\Nc1ccc(C(=O)c2c(C)cc3ccccn23)cc1[N+](=O)[O-])c1ccc(O)cc1,-2.9%,-10.7%,20µM*,5.1%,-2.0%,-1.1%
Cc1nnc(SCC(=O)c2ccc(S(=O)(=O)N3CCOCC3)cc2)n1-c1ccccc1,6.1%,28.4%,31.6µM*,-2.2%,-1.8%,-1.0%
CC1CCN(c2ccc(N3C(=O)C4CCCCC4C3=O)cc2[N+](=O)[O-])CC1 (stereo not drawn),11.7%,23.8%,-2.9%,6.2%,-0.2%,-1.8%
CC1(C)CC(=O)c2cc(OCC(=O)N3CCOCC3)ccc2O1,3.8%,0.1%,11.2%,-0.6%,28.2µM*,1.0%
CCC(C(=O)O)C1OC(C(C)C(O)C(C)C(=O)C(CC)C2OC3(C=CC(O)C4(CCC(C)(C5CCC(O)(CC)C(C)O5)O4)O3)C(C)CC2C)C(C)CC1C (stereo not drawn),0.447µM*,0.891µM*,14.9%,/,/,/
NC(=O)N/N=C/c1ccc2cccc(OCc3ccccc3)c2n1,2.2%,11.6%,-6.0%,2.4%,/,0.1%
OCCNc1nc(N2CCCCC2)nc2ccccc12,3.1%,-3.3%,7.2%,0.2%,/,/
O=C(COC(=O)C1CC(=O)N(Cc2ccco2)C1)c1ccc(OC(=O)c2ccco2)cc1 (stereo not drawn),?,?,12.6µM*,0.1%,-3.4%,4.7%
O=C(O)c1cccc(-c2ccc(/C=N/Nc3nn[nH]n3)o2)c1,9.5%,-10.8%,44.7µM*,0.2%,/,1.1%
COc1ccccc1NC(=O)COC(=O)c1ccc([N+](=O)[O-])s1,-3.9%,?,6.2%,2.1%,/,-0.2%
SMILES,Gal4-VP16 FLuc,RORg inh,Sfp inh,PINK1 expr mod,ClpP mod,Epigenetic reg
O=c1[nH]c2cc3c(cc2cc1C(c1nnnn1CC1CCCO1)N1CCCCCC1)OCO3 (stereo not drawn),-7.6%,?,-2.3%,/,/,-0.9%
COc1cc2c(cc1NC(=O)c1ccccc1C)n(C)c(=O)n2C,/,/,/,1.4%,1.1%,2.4%
COc1ccc(C)cc1NC(=O)c1c(C(=O)Nc2cccc(C)c2C)sc2nc(C)cc(=O)n12,/,/,/,0.6%,0.2%,-1.0%
NC(=O)c1c(NC(=S)Nc2ccccc2)sc2c1CCCC2,?,-123.9%,56.2µM*,-1.1%,/,0.8%
COc1ccccc1NC(=O)CN1C(=O)C(c2ccc(F)cc2)=NC1(C)C,/,/,/,-0.7%,-2.0%,-3.9%
O=C(NN=C1CCCC1)c1ccc(O)cc1,?,11.2µM*,5.2%,1.0%,-1.1%,/
COc1ccc(C(=O)NC(=S)Nc2ccc3c4c(cccc24)CC3)cc1OC,?,7.94µM*,-18.5%,0.8%,9.6%,-0.8%
COc1ccc(-n2nc(C(=O)N3CCN(c4cccc(C)c4C)CC3)c3c4ccccc4n(C)c3c2=O)cc1Cl,/,/,/,-0.4%,-14.4%,6.4%
Cc1sc(NCc2ccccc2)nc1-c1ccccc1,/,/,/,0.2%,-3.3%,/
Cc1nc(Nc2nc(CSc3nc4ccccc4[nH]3)cc(=O)[nH]2)nc2ccccc12,?,?,13.6%,10.1%,0.7%,?
NC(=O)c1c(NC(=S)Nc2ccc(F)cc2)sc2c1CCCC2,-87.1%,10µM*,22.4µM*,-0.3%,/,0.0%
COc1ccc(OC)c2c(C)cc(N3CCN(C(=O)c4ccc(F)cc4)CC3)nc12,14.8%,25.6%,-24.2%,-0.5%,20µM*,0.2%
O=C(Oc1ccc(Br)cc1C(=S)N1CCOCC1)c1ccc(F)cc1,-2.5%,-5.9%,31.6µM*,1.1%,-2.8%,/
Cc1ccc(NC(=O)C(NC2CCCc3ccccc32)c2ccccc2)cc1Cl (stereo not drawn),-65.2%,1.9%[10 µM],44.7µM*,1.2%,/,1.1%
CCOc1ccc(-c2c(C(=O)N/N=C/c3cccs3)nnn2-c2nonc2N)cc1,6.31µM*,2.24µM*,-2.0%,-1.4%,-5.3%,/
O=C(c1c(O)c2ccc(Cl)cc2[nH]c1=O)C1CC1,-1.0%,7.3%,44.7µM*!,/,/,1.1%
